Experimental data taken from PubChem BioAssay (NCI).
Values joined by “and” are separate entries in the source; they are usually repeats but may differ in a detail not shown here. Identical values can stand only once. Compounds without any hit were thinned out: in the full panel of roughly 83,000, 20% have a hit.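 How to read the values: 0–100, growth inhibition (40 = 60% inhibited); 0, no net growth; -100 to 0, cell death (-40 = 40% of starting cells died; -100 = all dead).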 Active and inactive are the calls of the source. The calls were made as follows: active = growth percent below 10; inactive = the rest.

Assays:
Assay in all cases: NCI-60 one-dose screen, 48 h (100 = growth as untreated, 0 = no growth, -100 = all killed)
Settings in all cases: 10 µM unless noted
HCT-15 colon = system: HCT-15 colon
HT29 colon = system: HT29 colon
U251 CNS = system: U251 CNS
PC-3 prostate = system: PC-3 prostate
SK-MEL-5 melanoma = system: SK-MEL-5 melanoma
UACC-62 melanoma = system: UACC-62 melanoma
LOX IMVI melanoma = system: LOX IMVI melanoma
SK-MEL-28 melanoma = system: SK-MEL-28 melanoma
SNB-75 CNS = system: SNB-75 CNS
SNB-19 CNS = system: SNB-19 CNS

Measured: growth

Nc1cccnc1
inactive: HCT-15 colon 111% | HT29 colon 103% | U251 CNS 103% | PC-3 prostate 97.9% | SK-MEL-5 melanoma 112% | UACC-62 melanoma 109% | LOX IMVI melanoma 104% | SK-MEL-28 melanoma 117%

O=S(=O)(F)c1cccc(Cl)c1C[P+](c1ccccc1)(c1ccccc1)c1ccccc1
inactive: HCT-15 colon 91.7% | HT29 colon 96.7% | SNB-75 CNS 81.2% | PC-3 prostate 85.4% | SK-MEL-5 melanoma 90.4% | UACC-62 melanoma 90.2% | LOX IMVI melanoma 101% | SK-MEL-28 melanoma 109%

Nc1c(Cl)c(Cl)nc(C(=O)O)c1Cl
inactive: HCT-15 colon 95% | HT29 colon 110% | SNB-75 CNS 71.4% | U251 CNS 94.2% | PC-3 prostate 84.9% | SK-MEL-5 melanoma 108% | UACC-62 melanoma 92.4% | LOX IMVI melanoma 90.7% | SK-MEL-28 melanoma 120%

O=[N+]([O-])c1cc(Cl)c(Cl)c([N+](=O)[O-])c1Cl
active: HCT-15 colon -18.5% | LOX IMVI melanoma -26.2%
inactive: HT29 colon 29.9% | SNB-19 CNS 103% | U251 CNS 78.7% | PC-3 prostate 66.8% | SK-MEL-5 melanoma 79.1% | UACC-62 melanoma 86% | SK-MEL-28 melanoma 103%

C[N+]1(CC#CC[N+]2(C)CCCC2)CCCC1
inactive: HCT-15 colon 103% | HT29 colon 101% | SNB-75 CNS 88.4% | U251 CNS 107% | SK-MEL-5 melanoma 101% | UACC-62 melanoma 99.9% | LOX IMVI melanoma 93.6% | SK-MEL-28 melanoma 111%

CC1=CC(=O)CCC12CCOC2=O (stereo not drawn)
inactive: HCT-15 colon 98.7% | HT29 colon 101% | SNB-75 CNS 91.3% | U251 CNS 99.1% | PC-3 prostate 111% | SK-MEL-5 melanoma 103% | UACC-62 melanoma 87% | LOX IMVI melanoma 95.6% | SK-MEL-28 melanoma 95.9%

O=[N+]([O-])c1cc(Br)c(O)c(Br)c1
inactive: HCT-15 colon 100% | SNB-75 CNS 102% | SNB-19 CNS 102% | U251 CNS 99.8% | PC-3 prostate 96.7% | SK-MEL-5 melanoma 98% | UACC-62 melanoma 105% | LOX IMVI melanoma 101% | SK-MEL-28 melanoma 120%

CCOP(=O)(NC)OCC
inactive: HCT-15 colon 112% | HT29 colon 109% | SNB-75 CNS 103% | U251 CNS 107% | PC-3 prostate 85.4% | SK-MEL-5 melanoma 100% | UACC-62 melanoma 108% | LOX IMVI melanoma 102% | SK-MEL-28 melanoma 104%

CCN1C(=O)NC(=O)C(C)(N2C(=O)c3c(F)c(F)c(F)c(F)c3C2=O)C1=O (stereo not drawn)
inactive: SNB-75 CNS 64.6% | PC-3 prostate 12.3% | SK-MEL-5 melanoma 54.1% | UACC-62 melanoma 10.4%
active: HCT-15 colon 5.26% | HT29 colon 6.44% | U251 CNS -25.4% | LOX IMVI melanoma -13.9% | SK-MEL-28 melanoma -45.5%

O=C(NC(Cl)=C(Cl)Cl)P(=O)(c1ccccc1)c1ccccc1
inactive: HCT-15 colon 105% | HT29 colon 112% | SNB-75 CNS 92.3% | U251 CNS 95.5% | SK-MEL-5 melanoma 98.5% | UACC-62 melanoma 102% | LOX IMVI melanoma 101% | SK-MEL-28 melanoma 99.6%

CCCCCCCCCCCCCCCCCCn1cc[n+](C)c1
active: HCT-15 colon 3.3% and -54.8% | SNB-75 CNS -74.4% and -55.1% | SNB-19 CNS -47.5% and -68% | U251 CNS -0.673% and -63.9% | PC-3 prostate -7.74% and -8.63% | SK-MEL-5 melanoma -81.1% and -74.1% | UACC-62 melanoma -70.9% and -82.1% | LOX IMVI melanoma 0.132% and -52.2% | SK-MEL-28 melanoma -49.4% and -52.8%

COC(=O)C1=CCCN(C)C1
inactive: HCT-15 colon 106% and 100% | SNB-75 CNS 103% and 90.3% | SNB-19 CNS 106% and 109% | U251 CNS 107% | PC-3 prostate 92.9% | SK-MEL-5 melanoma 102% | UACC-62 melanoma 111% and 101% | LOX IMVI melanoma 98.3% and 99.8% | SK-MEL-28 melanoma 110% and 108%

CC12CCC3C(CCC4CC(O)CCC43C)C1CCC2=O (stereo not drawn)
inactive: HCT-15 colon 91.4% | SNB-75 CNS 109% | SNB-19 CNS 112% | U251 CNS 95.9% | SK-MEL-5 melanoma 101% | UACC-62 melanoma 98.9% | LOX IMVI melanoma 92% | SK-MEL-28 melanoma 189%

Cc1nc2ccccc2c(=O)n1-c1ccccc1F
inactive: HT29 colon 103% | SNB-75 CNS 82.1% | SNB-19 CNS 104% | U251 CNS 88.1% | PC-3 prostate 86.6% | SK-MEL-5 melanoma 100% | UACC-62 melanoma 105% | LOX IMVI melanoma 103% | SK-MEL-28 melanoma 111%

O=C(O)C1C(C(=O)O)C2(Cl)C(Cl)=C(Cl)C1(Cl)C2(Cl)Cl (stereo not drawn)
inactive: HCT-15 colon 105% and 106% | SNB-75 CNS 82.3% and 93.7% | SNB-19 CNS 124% and 100% | U251 CNS 97.7% and 103% | SK-MEL-5 melanoma 104% and 116% | UACC-62 melanoma 104% and 102% | LOX IMVI melanoma 107% and 98.1% | SK-MEL-28 melanoma 108%

CCCCOC(N)=O
inactive: HCT-15 colon 101% | SNB-75 CNS 88.6% | SNB-19 CNS 98% | U251 CNS 106% | PC-3 prostate 108% | SK-MEL-5 melanoma 99.6% | LOX IMVI melanoma 104% | SK-MEL-28 melanoma 112%

CC1=CC(=Nc2ccc(N(CCCl)CCCl)cc2)C=C(C)C1=O
active: UACC-62 melanoma 6.59%
inactive: HT29 colon 11.1% | SNB-75 CNS 25.3% | SNB-19 CNS 37.9% | U251 CNS 17.9% | PC-3 prostate 41.6% | SK-MEL-5 melanoma 22.8% | LOX IMVI melanoma 16.9% | SK-MEL-28 melanoma 26.3%

CCCC[C@H]1C(=O)O[C@H](C)[C@H](NC(=O)c2cccc(NC=O)c2O)C(=O)O[C@@H](C)[C@@H]1OC(=O)CC(C)C
active: SK-MEL-5 melanoma -5.18%
inactive: HCT-15 colon 39.9% | SNB-75 CNS 56.8% | SNB-19 CNS 44.4% | U251 CNS 42.9% | PC-3 prostate 32.9% | UACC-62 melanoma 34% | LOX IMVI melanoma 32.9% | SK-MEL-28 melanoma 83.9%

O=C/C=C/c1ccco1
inactive: HCT-15 colon 106% | SNB-75 CNS 80.5% | SNB-19 CNS 106% | U251 CNS 95.1% | PC-3 prostate 83.7% | SK-MEL-5 melanoma 113% | LOX IMVI melanoma 98.2% | SK-MEL-28 melanoma 114%

C[C@]12CCC3[C@@H](C[C@@H]4SC(Nc5ccccc5)=N[C@@]45CC(=O)CC[C@]35C)[C@@H]1CCC2=O (stereo partly drawn)
active: HCT-15 colon 1.93% | U251 CNS -82.4% | UACC-62 melanoma -1.09% | LOX IMVI melanoma -58.1% | SK-MEL-28 melanoma 1.73%
inactive: SNB-75 CNS 41.5% | SNB-19 CNS 21.9% | SK-MEL-5 melanoma 26.3%

CC[C@H](C)[C@H](NC(=O)c1cnccn1)C(=O)N(C)[C@H](C[C@@H](OC(C)=O)c1nc(C(=O)N[C@@H](Cc2ccccc2)C[C@H](C)C(=O)OC)cs1)C(C)C
active: HT29 colon -5.79% | SK-MEL-5 melanoma 0.869%
inactive: SNB-75 CNS 15% | SNB-19 CNS 31.9% | U251 CNS 10.3% | PC-3 prostate 21.7% | UACC-62 melanoma 34.2% | LOX IMVI melanoma 17.5% | SK-MEL-28 melanoma 59.2%

COc1ccn(C)c(=O)c1C#N
inactive: HCT-15 colon 101% | SNB-75 CNS 114% | SNB-19 CNS 109% | U251 CNS 92% | PC-3 prostate 94.7% | SK-MEL-5 melanoma 98% | UACC-62 melanoma 95.9% | LOX IMVI melanoma 97% | SK-MEL-28 melanoma 106%

Cc1ccc(NC2=N[C@]34CC(=O)CC[C@]3(C)[C@H]3CC[C@]5(C)C(=O)CC[C@H]5[C@@H]3C[C@@H]4S2)c(C)c1
inactive: SNB-75 CNS 35.1% | U251 CNS 18.4% | PC-3 prostate 15.8% | SK-MEL-5 melanoma 51.4% | UACC-62 melanoma 39% | SK-MEL-28 melanoma 50.8%
active: HCT-15 colon 0.807% | LOX IMVI melanoma -16.6%

C=C1C(=O)OC2CC3(C)OC3C3OC3C3=CC(OC3=O)C12 (stereo not drawn)
inactive: HCT-15 colon 46.4% and 36% | SNB-75 CNS 87.7% and 90.1% | SNB-19 CNS 104% and 103% | U251 CNS 103% and 104% | PC-3 prostate 106% and 92.2% | SK-MEL-5 melanoma 109% and 95% | UACC-62 melanoma 99.3% and 82.7% | LOX IMVI melanoma 93.1% and 92% | SK-MEL-28 melanoma 52.6% and 73.8%

C(=NC1CCCCC1)=NC1CCCCC1
inactive: HCT-15 colon 108% | SNB-75 CNS 87.5% and 79.6% | SNB-19 CNS 103% and 83.9% | U251 CNS 117% | PC-3 prostate 97.5% and 48.6% | SK-MEL-5 melanoma 103% and 61.4% | UACC-62 melanoma 104% and 87.6% | LOX IMVI melanoma 109% | SK-MEL-28 melanoma 97.2% and 94.9%

S=P(SP(=S)(c1ccccc1)c1ccccc1)(c1ccccc1)c1ccccc1
inactive: HT29 colon 101% | SNB-75 CNS 91.2% | SNB-19 CNS 103% | U251 CNS 101% | PC-3 prostate 93.5% | SK-MEL-5 melanoma 99.9% | UACC-62 melanoma 88.7% | LOX IMVI melanoma 98.5% | SK-MEL-28 melanoma 111%

Nc1ccc(P(=O)(O)O)cc1
inactive: HCT-15 colon 97.4% and 95.9% | SNB-75 CNS 95% and 94.5% | SNB-19 CNS 108% and 107% | U251 CNS 102% and 94.7% | PC-3 prostate 99.5% and 92.7% | SK-MEL-5 melanoma 110% and 107% | UACC-62 melanoma 110% and 99.8% | LOX IMVI melanoma 89.1% and 98% | SK-MEL-28 melanoma 117% and 111%
